# According to PubChem BioAssay (NCATS):
# Inconclusive results are not listed. Where a call stands in place of a potency, no number is given. Calls of active or inactive are those of the source. Unless noted, the call rests on the fitted dose curve; in most records, active means well fitted curve in the direction sought with a large enough effect; inconclusive means small, poorly fitted or top-dose-only effect, or another doubt; inactive means no such curve, though single readings can be large; an effect the other way counts as inactive or inconclusive.
# Key:
# [1] = target: Calcium and integrin-binding protein 1 (Homo sapiens) (UniProt Q99828); test: Primary qHTS for Identification of Calcium Integrin Binding Protein 1 (CIB1) Competitor (AID 1508620);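 further: GST tagged CIB1 binding a fluorescein labelled alphaIIb integrin peptide tracer; top concentration of the series differs between compounds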
# Summary of the method: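 CIB1-GST (1 uM final) and compound incubated 15 min at room temperature before adding FITC-alphaIIb peptide tracer (100 nM final). Competition for binding read by fluorescence polarization (ex 480, em 540) after another 15 min at room temperature.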
# [2] = target: Rap guanine nucleotide exchange factor 3 (Homo sapiens) (UniProt O95398); test: Confirmatory qHTS for agonist of cAMP-regulated guanine nucleotide exchange factor 3 (EPAC1) (AID 1645881);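 further: EPAC1 catalysed release of BODIPY-GDP from Rap1B seen as fluorescence loss; nearly all actives have a fitted effect of over 75% in size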
# [3] = target: Rap guanine nucleotide exchange factor 4 (Homo sapiens) (UniProt Q8WZA2); test: Confirmatory qHTS for agonist of cAMP-regulated guanine nucleotide exchange factor 4 (EPAC2) (AID 1645884);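 further: nucleotide exchange releases bodipy-GDP from Rap1 and this lowers its fluorescence; nearly all actives have a fitted effect of over 65% in size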
# [4] = target: Rap guanine nucleotide exchange factor 4 (Homo sapiens) (UniProt Q8WZA2); test: Confirmatory qHTS for antagonist of cAMP-regulated guanine nucleotide exchange factor 4 (EPAC2) (AID 1645885); further: nearly all actives have a fitted effect of over 25% in size; further: potency means the concentration at half of the fitted maximal effect
# [5] = target: Rap guanine nucleotide exchange factor 3 (Homo sapiens) (UniProt O95398); test: Counterscreen qHTS for agonist of cAMP-regulated guanine nucleotide exchange factor 3 (EPAC1) (AID 1645889); further: nearly all actives have a fitted effect of over 40% in size
# Summary of the method: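 Rap1B-BODIPY-GDP 250 nM + GDP 50 uM; cpds 7-pt, final 9.74 nM–152 uM (activator mode) or from 7.32 nM upwards (inhibitor mode); RT; FI 480/540 nm at 5 and 30 min, then ± cAMP, reread.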
# [6] = target: Mitogen-activated protein kinase 10 (Mus musculus) (UniProt Q61831); test: JNK3 AlphaScreen Assay (AID 530; active means well fitted curve in either direction with a large enough effect, not every such curve was filed as active;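 further: kinase came from lysate of stimulated human HepG2 cells; signal reports phosphorylation of biotinylated GST-cJun 1-79 at Ser73 with 10 µM ATP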)
# Summary of the method: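 Room-temperature AlphaScreen kinase assay; pre-activated HepG2 lysate as JNK3 source, biotin-GST-cJun(1-79) substrate, 10 uM ATP, compound 15 min preincubation.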
# [7] = target: Cytochrome P450 3A4 (Homo sapiens) (UniProt P08684); test: qHTS Assay for Inhibitors and Substrates of Cytochrome P450 3A4 (AID 884); further: nearly all actives have a fitted effect of over 50% in size; further: potency means the concentration at half of the fitted maximal effect
# Summary of the method: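 20 nM human CYP3A4 with 25 uM Luciferin-PPXE (at KM) in 200 mM KPO4, preincubated 10 min with compound; NADPH regeneration started a 60 min RT reaction. Luciferin detected by luminescence, normalized to 57 uM ketoconazole as full inhibition.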
# [8] = target: Rap guanine nucleotide exchange factor 3 (Homo sapiens) (UniProt O95398); test: Confirmatory qHTS for antagonist of cAMP-regulated guanine nucleotide exchange factor 3 (EPAC1) (AID 1645880); further: nearly all actives have a fitted effect of over 55% in size; further: potency means the concentration at half of the fitted maximal effect
# Summary of the method: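 Nucleotide exchange uses 100 nM EPAC1, 250 nM RAP1B-BODIPY-GDP and 50 uM GDP, with compounds in a concentration-titration series. After 5 min at room temperature, fluorescence (480 nm ex/540 nm em) is read every 5 min for 30 min. Data are normalized to control ATA and DMSO.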
# [9] = qHTS for Inhibitors of Ubiquitin-specific Protease USP2a Using CHOP2 as the Reporter: K633 Counterscreen (AID 652168)
# Summary of the method: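 Cell-free interference counterscreen without USP2a: compounds pinned into enzyme-free buffer (20 mM Tris pH 8, 2 mM beta-mercaptoethanol, 0.05% Chaps), then DiUb K48-4IQF substrate added (100 nM stock); fluorescence read kinetically, Ex 525/Em 598.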
# [10] = target: Ubiquitin carboxyl-terminal hydrolase 2 (Homo sapiens) (UniProt O75604); test: qHTS for Inhibitors of Ubiquitin-specific Protease USP2a Using CHOP2 as the Reporter: K484 Substrate (AID 652173);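 further: cleavage of internally quenched K48 di-ubiquitin substrate measured as rising fluorescence over time; nearly all actives have a fitted effect of over 70% in size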
# Summary of the method: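 USP2 (dispensed at 5 nM) was pinned with compounds, then DiUb K48 internally quenched fluorescent substrate (dispensed at 100 nM) was added. The buffer was 20 mM Tris pH 8, 2 mM beta-mercaptoethanol and 0.05% CHAPS. Cleavage was read kinetically as rising fluorescence, Ex 525/Em 598.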
# [11] = target: Glutathione peroxidase 1 (Homo sapiens) (UniProt P07203); test: Primary qHTS Assay for Inhibitors of Recombinant Selenoprotein Glutathione Peroxidase 1 (GPX1) (AID 1845191); further: nearly all actives have a fitted effect of over 65% in size
# Summary of the method: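 10 nM GPX1 + cpd, 30 min RT; start w/ 1 mM GSH, 0.5 mM cumene hydroperoxide, 0.5 mM NADPH, 100 nM GR, 0.01% BSA; buffer 50 mM Tris-HCl pH 7.5, 2 mM EDTA, 150 mM NaCl; Fl 340/450, 0 & 15 min.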
# [12] = AP1 Signaling Pathway (AID 357; active means well fitted curve in either direction with a large enough effect, not every such curve was filed as active;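 further: ME-180 reporter cells stimulated with EGF at its EC50 level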); settings: ME-180 (cervical carcinoma) AP-1-bla reporter, EGF-induced, beta-lactamase ratio, 5 h; at 7.69 µM (top of the series) unless noted
# Summary of the method: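 Read-out was the 460nm/530nm emission ratio (excitation 405nm) after CCF4 loading for 2.5 hours at room temperature. Cells carried an AP-1-driven beta-lactamase reporter, were stimulated with EC50 EGF plus compound for 5 hours, and AC50 values came from titrations.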
# [13] = NFAT Signaling Pathway (AID 444; active means well fitted curve in either direction with a large enough effect, not every such curve was filed as active;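 further: carbachol stimulus at about its EC50 of 1 µM final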); settings: Jurkat NFAT-bla M1, carbachol, beta-lactamase ratio, 5 h; at 7.69 µM (top of the series) unless noted
# Summary of the method: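 Read-out: CCF4 FRET ratio (460 nm/530 nm) after 1 h RT dye loading, used for %activity and AC50 from titration series. Cells: Jurkat NFAT-β-lactamase/M1 line, treated with compound plus 1 uM carbachol for 5 h, 37 °C.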
# [14] = target: Glucocorticoid receptor (Homo sapiens) (UniProt P04150); test: GR-GFP Redistribution (AID 450;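 active means compounds whose dose series gives a full or clear partial fitted curve of increased nuclear translocation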; further: potency means the concentration at half of the fitted maximal effect); settings: U2OS GR-GFP nuclear translocation, laser cytometry, 2 h
# [15] = target: Phospholipid hydroperoxide glutathione peroxidase GPX4 (Homo sapiens) (UniProt P36969); test: Primary qHTS Assay for Inhibitors of Recombinant Selenoprotein Glutathione Peroxidase 4 (GPX4) (AID 1845192); settings: outcome: dose series up to 50 µM unless noted; further: nearly all actives have a fitted effect of over 65% in size
# Summary of the method: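 NADPH consumption, followed by fluorescence at 340/450 nm between 0 and 15 min, reports GPX4 activity via coupled glutathione reductase (100 nM). Enzyme 200 nM was pre-exposed to compound 30 min; 0.5 mM cumene hydroperoxide and 1 mM GSH served as substrates.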
# [16] = qHTS drug screen for cell cycle checkpoint inhibitors in PARPi-resistant BRCA-mutant ovarian cancer cell lines. (AID 1963452; calls by dose curve); settings: PEO1/OlaR viability, CellTiter-Glo luminescence, 96 h, stronger effect = lower value
# Summary of the method: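 PEO1, PEO4 and PEO1/OlaR ovarian cancer cells, 600 per well, exposed 96 h at 37C to a dilution series. Viability read by CellTiter-Glo luminescence, normalized to DMSO and empty wells; activity summarized as Z-AUC.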
# [17] = target: Cytochrome P450 3A4 (Homo sapiens) (UniProt P08684); test: qHTS Assay for Activators of Cytochrome P450 3A4 (AID 885); further: nearly all actives have a fitted effect of over 65% in size
# Summary of the method: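 Human CYP3A4 (20 nM) with Luciferin-PPXE at 25 uM (its KM) in 200 mM KPO4; 10 min compound preincubation, then NADPH regeneration and 60 min reaction at RT. Luciferin read by luminescence; normalized to 57 uM ketoconazole full inhibition.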
# Chain of Rap guanine nucleotide exchange factor 4 (Homo sapiens) (Q8WZA2 whole entry, looked up): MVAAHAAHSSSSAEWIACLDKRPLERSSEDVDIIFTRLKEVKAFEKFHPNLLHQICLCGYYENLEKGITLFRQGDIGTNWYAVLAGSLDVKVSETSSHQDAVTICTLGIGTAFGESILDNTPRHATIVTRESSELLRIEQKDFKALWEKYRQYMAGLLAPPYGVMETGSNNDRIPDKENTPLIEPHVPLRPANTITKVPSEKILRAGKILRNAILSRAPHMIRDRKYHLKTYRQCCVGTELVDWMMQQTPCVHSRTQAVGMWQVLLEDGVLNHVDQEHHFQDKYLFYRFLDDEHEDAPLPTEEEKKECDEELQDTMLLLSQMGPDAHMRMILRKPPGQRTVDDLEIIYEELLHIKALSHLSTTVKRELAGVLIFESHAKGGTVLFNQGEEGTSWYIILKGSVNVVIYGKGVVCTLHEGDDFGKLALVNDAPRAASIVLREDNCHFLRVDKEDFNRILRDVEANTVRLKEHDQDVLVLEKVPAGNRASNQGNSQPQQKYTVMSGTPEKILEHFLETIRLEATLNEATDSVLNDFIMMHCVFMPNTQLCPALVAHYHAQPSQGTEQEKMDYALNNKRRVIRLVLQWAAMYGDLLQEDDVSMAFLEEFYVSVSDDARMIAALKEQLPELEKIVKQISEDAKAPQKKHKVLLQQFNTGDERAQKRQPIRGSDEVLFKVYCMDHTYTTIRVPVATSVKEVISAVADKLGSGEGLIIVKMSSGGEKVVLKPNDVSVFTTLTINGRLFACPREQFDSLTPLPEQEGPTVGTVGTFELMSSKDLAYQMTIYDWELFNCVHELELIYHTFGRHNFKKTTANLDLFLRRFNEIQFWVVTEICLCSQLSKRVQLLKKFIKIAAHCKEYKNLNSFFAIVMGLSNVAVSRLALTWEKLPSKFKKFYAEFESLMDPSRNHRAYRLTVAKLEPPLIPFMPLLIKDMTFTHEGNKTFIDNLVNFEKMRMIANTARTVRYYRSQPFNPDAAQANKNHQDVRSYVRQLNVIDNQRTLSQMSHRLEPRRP
# Chain of Rap guanine nucleotide exchange factor 3 (Homo sapiens) (O95398 whole entry, looked up): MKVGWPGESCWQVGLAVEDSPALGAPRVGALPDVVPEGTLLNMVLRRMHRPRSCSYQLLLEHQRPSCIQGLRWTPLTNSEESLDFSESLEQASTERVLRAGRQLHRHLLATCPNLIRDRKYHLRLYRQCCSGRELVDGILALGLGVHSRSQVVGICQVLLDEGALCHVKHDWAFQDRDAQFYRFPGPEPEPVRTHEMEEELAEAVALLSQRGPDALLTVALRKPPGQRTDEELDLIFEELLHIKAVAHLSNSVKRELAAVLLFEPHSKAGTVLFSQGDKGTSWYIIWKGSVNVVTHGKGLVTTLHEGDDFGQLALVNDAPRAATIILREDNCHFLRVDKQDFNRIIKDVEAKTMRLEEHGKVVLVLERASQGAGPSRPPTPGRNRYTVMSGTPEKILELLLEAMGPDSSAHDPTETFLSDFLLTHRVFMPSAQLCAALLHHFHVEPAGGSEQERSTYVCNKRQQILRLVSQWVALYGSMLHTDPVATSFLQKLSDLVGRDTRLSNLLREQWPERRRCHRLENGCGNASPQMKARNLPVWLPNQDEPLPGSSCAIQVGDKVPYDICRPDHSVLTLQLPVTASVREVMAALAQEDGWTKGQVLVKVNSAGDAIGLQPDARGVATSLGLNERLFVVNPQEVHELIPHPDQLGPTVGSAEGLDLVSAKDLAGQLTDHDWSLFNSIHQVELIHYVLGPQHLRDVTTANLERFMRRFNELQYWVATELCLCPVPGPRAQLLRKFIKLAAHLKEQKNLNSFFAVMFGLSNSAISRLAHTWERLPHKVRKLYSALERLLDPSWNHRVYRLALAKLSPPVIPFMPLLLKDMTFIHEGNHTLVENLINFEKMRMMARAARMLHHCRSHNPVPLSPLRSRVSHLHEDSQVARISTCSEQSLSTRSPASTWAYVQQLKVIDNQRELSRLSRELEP
# Chain of Cytochrome P450 3A4 (Homo sapiens) (P08684 whole entry, looked up): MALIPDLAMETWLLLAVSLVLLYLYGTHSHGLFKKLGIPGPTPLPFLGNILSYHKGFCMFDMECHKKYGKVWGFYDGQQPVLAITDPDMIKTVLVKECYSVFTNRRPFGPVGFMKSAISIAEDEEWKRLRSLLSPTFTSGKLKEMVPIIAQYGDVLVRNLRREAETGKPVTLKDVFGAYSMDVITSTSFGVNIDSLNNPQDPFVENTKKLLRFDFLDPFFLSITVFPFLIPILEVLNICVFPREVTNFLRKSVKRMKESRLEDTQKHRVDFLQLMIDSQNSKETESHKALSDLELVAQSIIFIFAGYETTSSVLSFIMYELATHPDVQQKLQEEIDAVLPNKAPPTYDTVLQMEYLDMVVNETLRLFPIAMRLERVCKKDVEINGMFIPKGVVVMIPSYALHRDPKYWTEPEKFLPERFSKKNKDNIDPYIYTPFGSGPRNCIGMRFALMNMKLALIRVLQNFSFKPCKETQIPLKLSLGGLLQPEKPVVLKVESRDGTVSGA
# Chain of Glutathione peroxidase 1 (Homo sapiens) (P07203 whole entry, looked up): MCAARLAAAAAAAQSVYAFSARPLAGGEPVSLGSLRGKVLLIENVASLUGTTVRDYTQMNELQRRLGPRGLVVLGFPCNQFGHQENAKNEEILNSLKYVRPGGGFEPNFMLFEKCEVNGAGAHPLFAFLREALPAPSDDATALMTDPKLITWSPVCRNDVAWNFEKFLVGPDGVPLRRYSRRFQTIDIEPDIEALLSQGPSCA
# Chain of Calcium and integrin-binding protein 1 (Homo sapiens) (Q99828 whole entry, looked up): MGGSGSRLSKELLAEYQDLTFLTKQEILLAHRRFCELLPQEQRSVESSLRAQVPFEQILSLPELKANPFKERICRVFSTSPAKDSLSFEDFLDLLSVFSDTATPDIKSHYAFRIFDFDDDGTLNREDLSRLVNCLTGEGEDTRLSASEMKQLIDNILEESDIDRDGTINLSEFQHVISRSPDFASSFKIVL
# Chain of Ubiquitin carboxyl-terminal hydrolase 2 (Homo sapiens) (O75604 whole entry, looked up): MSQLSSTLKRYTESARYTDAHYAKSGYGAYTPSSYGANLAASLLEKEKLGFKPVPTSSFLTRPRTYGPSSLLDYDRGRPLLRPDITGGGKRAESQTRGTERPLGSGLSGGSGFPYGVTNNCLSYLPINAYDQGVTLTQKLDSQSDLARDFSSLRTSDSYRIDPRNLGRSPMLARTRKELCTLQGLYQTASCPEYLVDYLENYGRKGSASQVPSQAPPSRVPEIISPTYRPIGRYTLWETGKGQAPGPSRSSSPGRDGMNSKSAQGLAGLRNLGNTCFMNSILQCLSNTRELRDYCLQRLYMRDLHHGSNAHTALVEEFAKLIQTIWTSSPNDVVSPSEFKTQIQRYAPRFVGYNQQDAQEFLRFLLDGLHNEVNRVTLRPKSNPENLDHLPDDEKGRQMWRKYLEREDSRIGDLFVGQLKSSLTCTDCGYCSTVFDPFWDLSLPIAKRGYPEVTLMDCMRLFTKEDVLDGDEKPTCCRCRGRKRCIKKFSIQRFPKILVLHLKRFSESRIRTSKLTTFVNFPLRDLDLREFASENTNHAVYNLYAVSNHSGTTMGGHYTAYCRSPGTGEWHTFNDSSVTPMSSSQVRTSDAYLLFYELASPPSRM
# Chain of Glucocorticoid receptor (Homo sapiens) (P04150 whole entry, looked up): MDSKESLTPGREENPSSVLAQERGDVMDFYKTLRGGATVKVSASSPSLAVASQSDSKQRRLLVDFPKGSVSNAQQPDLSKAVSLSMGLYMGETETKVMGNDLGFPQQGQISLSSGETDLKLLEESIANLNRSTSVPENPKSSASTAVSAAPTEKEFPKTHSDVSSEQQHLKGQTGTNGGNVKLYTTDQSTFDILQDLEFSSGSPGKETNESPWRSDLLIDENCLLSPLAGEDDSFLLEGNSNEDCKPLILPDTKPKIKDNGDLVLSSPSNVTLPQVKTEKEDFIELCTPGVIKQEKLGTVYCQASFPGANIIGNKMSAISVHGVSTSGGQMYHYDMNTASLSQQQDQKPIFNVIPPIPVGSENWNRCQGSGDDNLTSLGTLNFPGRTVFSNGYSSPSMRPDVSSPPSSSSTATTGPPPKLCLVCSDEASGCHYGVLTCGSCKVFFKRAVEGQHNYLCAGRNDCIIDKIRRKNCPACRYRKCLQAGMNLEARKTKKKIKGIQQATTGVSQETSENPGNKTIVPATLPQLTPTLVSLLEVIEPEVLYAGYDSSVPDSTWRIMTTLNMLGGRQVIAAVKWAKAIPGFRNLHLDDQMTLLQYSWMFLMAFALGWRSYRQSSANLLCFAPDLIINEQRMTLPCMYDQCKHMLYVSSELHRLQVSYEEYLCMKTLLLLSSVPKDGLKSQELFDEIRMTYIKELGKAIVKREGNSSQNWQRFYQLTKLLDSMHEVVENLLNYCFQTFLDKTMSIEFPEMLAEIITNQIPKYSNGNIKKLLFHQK
# Chain of Phospholipid hydroperoxide glutathione peroxidase GPX4 (Homo sapiens) (P36969 whole entry, looked up): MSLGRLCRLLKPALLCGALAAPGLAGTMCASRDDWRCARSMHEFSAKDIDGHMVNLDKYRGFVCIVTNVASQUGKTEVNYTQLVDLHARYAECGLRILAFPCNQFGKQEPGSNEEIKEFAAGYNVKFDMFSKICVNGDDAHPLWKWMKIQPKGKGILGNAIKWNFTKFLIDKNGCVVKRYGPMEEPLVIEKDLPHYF
compound,measurement,setting,value
CCOc1ccccc1CNc1ncnc2ccc(-c3c(C)noc3C)cc12,Potency,[1],inactive
same,outcome,[2],inactive
same,outcome,[3],inactive
same,Potency,[4],inactive
same,outcome,[5],inactive
CCCn1c(C)nc2c(NCCN(C)C)nc(C)nc21,outcome,[6],inactive
same,Potency,[7],inactive
same,Potency,[1],inactive
COc1ccc(N2C(=O)c3ccccc3C2=O)cc1,Potency,[1],inactive
same,Potency,[8],inactive
same,outcome,[2],inactive
same,outcome,[3],inactive
same,Potency,[4],inactive
same,outcome,[5],inactive
O=C(CCc1ccccc1)Nc1ccc(S(=O)(=O)Nc2nccs2)cc1,outcome,[9],inactive
same,Potency,[10],inactive
same,Potency,[1],inactive
same,Potency,[8],inactive
same,outcome,[2],inactive
same,activation,[3],9.99% [at 17.1 µM] (inactive)
same,"activity change, negative = inhibition",[4],1.51% [at 12.7 µM] (inactive)
same,activation,[5],9.8% [at 30.8 µM] (inactive)
O=C(CSc1nnc(-c2cccc(S(=O)(=O)N3CCCC3)c2)n1-c1ccccc1)Nc1ccc(C(=O)O)cc1,Potency,[1],inactive
same,outcome,[2],inactive
same,activation,[3],-2.44% [at 17.1 µM] (inactive)
same,"activity change, negative = inhibition",[4],-11.1% [at 12.7 µM] (inactive)
CC(C)(C)n1nc(Cc2cccc([N+](=O)[O-])c2)c2c(N)ncnc21,Potency,[1],inactive
same,Potency,[11],inactive
COc1ccc(-n2c(C)c(C(C)=O)c3cc(O)ccc32)cc1,"activity change, negative = inhibition",[12],-14.7% [at 17.2 µM] (inactive)
same,"activity change, negative = inhibition",[13],1.89% [at 17.2 µM] (inactive)
same,Potency,[14],> 20.6 µM (inactive)
same,Potency,[1],inactive
CN(Cc1ccccc1)C(=O)c1ccc(S(=O)(=O)Nc2ccccc2)cc1,Potency,[1],inactive
same,Potency,[11],inactive
same,Potency,[15],inactive
same,Z-AUC,[16],-0.829 (inactive)
same,Z-AUC,[16]; measured here: PEO1 parental Z-AUC,-0.00385
same,Z-AUC,[16]; measured here: PEO4 Z-AUC,0.744
Cc1ccc(NS(=O)(=O)c2cc3c(cc2N[C@H](C)CO)NC(=O)CC3)cc1C,Potency,[1],inactive
same,Potency,[11],inactive
O=C1Cc2cc(S(=O)(=O)N3CCNCC3)ccc2N1,Potency,[1],inactive
same,Potency,[8],inactive
same,outcome,[2],inactive
same,activation,[3],3.97% [at 17.1 µM] (inactive)
same,"activity change, negative = inhibition",[4],9.22% [at 12.7 µM] (inactive)
CC(=O)c1ccc(N2CCN(S(=O)(=O)c3ccc4c(c3)C(Cl)(Cl)C(=O)N4)CC2)cc1,Potency,[1],inactive
same,Potency,[8],26.9 µM (active)
same,outcome,[2],inactive
CC(=O)NC(c1cccs1)c1cc(Cl)c2ccccc2c1O (configuration not stated),Potency,[1],inactive
same,Potency,[8],inactive
same,outcome,[2],inactive
same,outcome,[3],inactive
same,Potency,[4],12 µM (active)
CCCn1c(C)nc2c(NCCOC)nc(C)nc21,outcome,[6],inactive
same,Potency,[7],inactive
same,Potency,[1],inactive
CCCn1c(-c2ccc(F)cc2)nc2c(N3CCN(CCn4ccnc4)CC3)nc(C)nc21,outcome,[6],inactive
same,Potency,[7],0.631 µM (active)
same,Potency,[17],inactive
same,Potency,[1],inactive
CCCn1c(-c2ccc(F)cc2)nc2c(NC3CCN(Cc4ccccc4)CC3)nc(C)nc21,outcome,[6],inactive
same,Potency,[7],inactive
same,Potency,[1],inactive
CCCn1c(C)nc2c(NCC3CCCN3CC)nc(C)nc21 (configuration not stated),outcome,[6],inactive
same,Potency,[7],inactive
same,Potency,[1],inactive
CCN(CC)CCCCn1c(-c2ccccc2)nc2c(NCCOC)nc(C)nc21,outcome,[6],inactive
same,Potency,[7],inactive
same,Potency,[1],inactive
CCCn1c(C)nc2c(NCCN3CCCCC3)nc(C)nc21,outcome,[6],inactive
same,Potency,[7],inactive
same,Potency,[1],inactive
COCCNc1nc(C)nc2c1nc(-c1ccccc1)n2CC1CCN(C)CC1,outcome,[6],inactive
same,Potency,[7],inactive
same,Potency,[1],inactive
Cc1nc(NCCO)c2nc(-c3ccccc3)n(CC3CCN(C)CC3)c2n1,outcome,[6],inactive
same,Potency,[7],inactive
same,Potency,[1],inactive
CCCn1c(-c2ccc(F)cc2)nc2c(NCCCN3CCCCC3C)nc(C)nc21 (configuration not stated),outcome,[6],inactive
same,Potency,[7],10 µM (active)
same,Potency,[17],inactive
same,Potency,[1],inactive
CCCn1c(-c2ccc(F)cc2)nc2c(NCCN(C)C)nc(C)nc21,outcome,[6],inactive
same,Potency,[7],inactive
same,Potency,[1],inactive
CCCn1c(-c2ccc(F)cc2)nc2c(NCCCN(C)C)nc(C)nc21,outcome,[6],inactive
same,Potency,[7],inactive
same,Potency,[1],inactive
Cc1nc(NCc2ccccc2)c2nc(-c3ccccc3)n(CCN3CCCC3)c2n1,outcome,[6],inactive
same,Potency,[7],10 µM (active)
same,Potency,[17],inactive
same,Potency,[1],inactive
CCCn1c(C)nc2c(NCCN(C(C)C)C(C)C)nc(C)nc21,outcome,[6],inactive
same,Potency,[7],inactive
same,Potency,[1],inactive
CCN(CC)CCCC(C)n1c(-c2ccccc2)nc2c(NCc3ccccc3)nc(C)nc21 (configuration not stated),outcome,[6],inactive
same,Potency,[7],5.01 µM (active)
same,Potency,[17],inactive
same,Potency,[1],inactive
CCCn1c(C)nc2c(N(CCN(CC)CC)CCN(CC)CC)nc(C)nc21,outcome,[6],inactive
same,Potency,[7],inactive
same,Potency,[1],inactive
